From PubChem BioAssay (Tox21) come the findings set out here.

For assay [1], the target named is Acetylcholinesterase (Homo sapiens) (UniProt P22303). Put plainly: Acetylcholinesterase (AChE) small molecule antagonists: enzyme-based qHTS assay (AID 1347397; calls by dose curve; note: nearly all actives have a fitted effect of over 55% in size; note: potency is the fitted concentration of half-maximal effect). The note with it: Potency: AChE enzyme activity inhibition. The method in brief: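 Human recombinant acetylcholinesterase; substrate acetylthiocholine; thiocholine quantified with DTNB (colorimetric). Compound preincubation 30 min RT; reaction 10 min RT.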
For orientation: Quantitative high-throughput screening tests each substance at several concentrations.

For assay [2] the target is unchanged. Put plainly: Acetylcholinesterase (AChE) small molecule antagonists: fluorescence cell-based qHTS assay (AID 1347398; calls by dose curve; note: nearly all actives have a fitted effect of over 50% in size; note: potency is the fitted concentration of half-maximal effect). The following applies: Potency: AChE activity. The method, boiled down: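 Thiocholine generated from acetylthiocholine by SH-SY5Y cell AChE is detected with Thiolite Green (Ex/Em 490/520 nm) after 40 min at room temperature, following 30 min compound pretreatment at 37 C.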

For assay [3] the target is unchanged. Put plainly: Acetylcholinesterase (AChE) small molecule antagonists: enzyme-based qHTS assay with human liver microsomes (AID 1347399; calls by dose curve; note: nearly all actives have a fitted effect of over 60% in size; note: potency is the fitted concentration of half-maximal effect). The following applies: Potency: qHTS inhibition. The method, boiled down:
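Recombinant human AChE (50 mU/mL in the enzyme mix) and human liver microsomes (0.25 mg/mL final) were preincubated with compound and NADPH (0.25 mg/mL final) for 30 min at 37 C. Acetylthiocholine/DTNB was then added; thiocholine was read colorimetrically after 10 min at room temperature.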

The target of assay [4] is Cytochrome P450 2C19 (Homo sapiens) (UniProt P33261). Put plainly: Cytochrome P450 Family 2 Subfamily C Member 19 (CYP2C19) small molecule antagonists: luciferase reporter qHTS assay (AID 1671197). Note: nearly all actives have a fitted effect of over 65% in size. Note: potency is the fitted concentration of half-maximal effect. The method in brief: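 Enzyme-substrate mix with proluciferin substrate (P450-Glo CYP2C19 system) preincubated with compounds 10 min at room temperature; NADPH regeneration solution added, 37C for 1 h; detection reagent stops reaction, luminescence read after 20 min. Ketoconazole positive control.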
Background: Reporter assays use an easily measured gene product as a stand-in for the process of interest.

Assay [5] addresses Cytochrome P450 3A4 (Homo sapiens) (UniProt P08684). Put plainly: Cytochrome P450 Family 3 Subfamily A Member 4 (CYP3A4) small molecule antagonists: luciferase reporter qHTS assay (AID 1671201). Note: nearly all actives have a fitted effect of over 50% in size. Note: potency is the fitted concentration of half-maximal effect. The method, boiled down:
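CYP3A4 activity was followed with a P450-Glo proluciferin substrate. Test compounds in DMSO were preincubated 10 min; NADPH regeneration then ran 1 h, and light output was read 20 min after detection reagent.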

Assay [6] has as its target Cytochrome P450 2D6 (Homo sapiens) (UniProt P10635). The assay can be described thus: Cytochrome P450 Family 2 Subfamily D Member 6 (CYP2D6) small molecule antagonists: luciferase reporter qHTS assay (AID 1671196). Note: nearly all actives have a fitted effect of over 50% in size. Note: potency is the fitted concentration of half-maximal effect. The method, boiled down:
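Luminescence (RLU), read 20 min after detection reagent, indicated CYP2D6 conversion of proluciferin to luciferin during a 1 h NADPH-dependent reaction at room temperature.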

The target of assay [7] is Cytochrome P450 1A2 (Homo sapiens) (UniProt P05177). Put plainly: Cytochrome P450 Family 1 Subfamily A Member 2 (CYP1A2) small molecule antagonists: luciferase reporter qHTS assay (AID 1671199). Note: nearly all actives have a fitted effect of over 50% in size. Note: potency is the fitted concentration of half-maximal effect. The method in brief: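 CYP1A2 turnover of a luminogenic substrate was quantified after 1 h with NADPH regeneration at room temperature. Furafylline served as positive control.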

Assay [8] concerns the target Voltage-gated inwardly rectifying potassium channel KCNH2 (Homo sapiens) (UniProt Q12809). The assay can be described thus: Human Ether-a-go-go-Related Gene (hERG) channel small molecule antagonists: fluorescence cell-based qHTS assay (AID 1671200). The method, boiled down:
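In this thallium-flux screen, overnight-cultured U2OS cells bearing the channel are dye-loaded in darkness for an hour, rested 10 min at room temperature, and then monitored kinetically at 480/540 nm for two minutes post-stimulus.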
On the technique in general: hERG is a cardiac potassium channel; its block is linked to QT prolongation.

In assay [9] the target is Cytochrome P450 2C9 (Homo sapiens) (UniProt P11712). Put plainly: Cytochrome P450 Family 2 Subfamily C Member 9 (CYP2C9) small molecule antagonists: luciferase reporter qHTS assay (AID 1671198). Note: nearly all actives have a fitted effect of over 50% in size. Note: potency is the fitted concentration of half-maximal effect. The method in brief: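 CYP2C9 activity was measured with a P450-Glo proluciferin substrate. Enzyme–substrate mix was held with compound for 10 min at room temperature, then NADPH regeneration solution was added for 1 h at 37C. Luciferin product was read as luminescence.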

Inconclusive results are not listed. Active and inactive are the calls of the source. Unless noted, calls come from the whole dose curve; as a rule, active = well fitted curve in the direction sought with a large enough effect in the repeat runs; inconclusive = weak or mixed curves; inactive = no such curve, though single readings can be large; an effect the other way counts as inactive or inconclusive.

Chain of Cytochrome P450 2D6 (Homo sapiens) (P10635 whole entry, looked up): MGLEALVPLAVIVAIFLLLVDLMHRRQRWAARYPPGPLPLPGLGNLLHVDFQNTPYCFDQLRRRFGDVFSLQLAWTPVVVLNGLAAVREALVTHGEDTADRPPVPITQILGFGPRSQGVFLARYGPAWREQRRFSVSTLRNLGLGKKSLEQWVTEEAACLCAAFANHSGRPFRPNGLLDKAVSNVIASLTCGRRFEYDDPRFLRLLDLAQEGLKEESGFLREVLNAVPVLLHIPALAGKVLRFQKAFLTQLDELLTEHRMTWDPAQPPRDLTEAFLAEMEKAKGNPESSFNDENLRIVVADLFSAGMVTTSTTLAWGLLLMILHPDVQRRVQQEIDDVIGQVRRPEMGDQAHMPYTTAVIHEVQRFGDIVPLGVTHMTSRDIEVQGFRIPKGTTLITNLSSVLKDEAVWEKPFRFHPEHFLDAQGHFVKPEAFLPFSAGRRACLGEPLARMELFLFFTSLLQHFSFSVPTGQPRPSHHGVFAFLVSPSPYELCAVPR
Chain of Cytochrome P450 2C9 (Homo sapiens) (P11712 whole entry, looked up): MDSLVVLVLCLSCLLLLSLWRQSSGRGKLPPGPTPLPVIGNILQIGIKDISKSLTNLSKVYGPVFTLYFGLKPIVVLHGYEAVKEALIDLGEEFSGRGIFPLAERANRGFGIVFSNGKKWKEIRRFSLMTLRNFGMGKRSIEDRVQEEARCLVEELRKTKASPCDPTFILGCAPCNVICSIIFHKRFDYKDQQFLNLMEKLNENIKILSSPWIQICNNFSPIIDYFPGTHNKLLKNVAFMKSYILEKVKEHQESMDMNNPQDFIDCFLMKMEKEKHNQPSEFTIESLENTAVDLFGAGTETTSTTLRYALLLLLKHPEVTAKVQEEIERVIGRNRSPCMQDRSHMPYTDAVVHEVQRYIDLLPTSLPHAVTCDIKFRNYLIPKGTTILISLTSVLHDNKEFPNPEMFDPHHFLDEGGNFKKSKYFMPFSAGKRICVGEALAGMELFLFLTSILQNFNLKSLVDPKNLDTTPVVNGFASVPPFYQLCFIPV
Chain of Cytochrome P450 1A2 (Homo sapiens) (P05177 whole entry, looked up): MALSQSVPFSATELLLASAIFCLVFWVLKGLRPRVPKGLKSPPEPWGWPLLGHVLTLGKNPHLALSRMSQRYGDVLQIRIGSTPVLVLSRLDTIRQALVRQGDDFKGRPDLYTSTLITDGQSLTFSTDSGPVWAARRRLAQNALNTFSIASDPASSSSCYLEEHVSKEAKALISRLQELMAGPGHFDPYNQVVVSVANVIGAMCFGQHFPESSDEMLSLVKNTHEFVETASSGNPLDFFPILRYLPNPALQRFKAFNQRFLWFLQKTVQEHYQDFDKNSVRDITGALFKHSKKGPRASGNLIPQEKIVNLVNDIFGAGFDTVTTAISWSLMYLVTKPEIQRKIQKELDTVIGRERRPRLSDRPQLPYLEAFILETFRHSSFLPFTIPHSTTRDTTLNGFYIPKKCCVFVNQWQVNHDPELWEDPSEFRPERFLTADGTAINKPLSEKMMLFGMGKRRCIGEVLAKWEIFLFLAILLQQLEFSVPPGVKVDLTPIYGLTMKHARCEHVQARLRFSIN
Chain of Voltage-gated inwardly rectifying potassium channel KCNH2 (Homo sapiens) (Q12809 whole entry, looked up): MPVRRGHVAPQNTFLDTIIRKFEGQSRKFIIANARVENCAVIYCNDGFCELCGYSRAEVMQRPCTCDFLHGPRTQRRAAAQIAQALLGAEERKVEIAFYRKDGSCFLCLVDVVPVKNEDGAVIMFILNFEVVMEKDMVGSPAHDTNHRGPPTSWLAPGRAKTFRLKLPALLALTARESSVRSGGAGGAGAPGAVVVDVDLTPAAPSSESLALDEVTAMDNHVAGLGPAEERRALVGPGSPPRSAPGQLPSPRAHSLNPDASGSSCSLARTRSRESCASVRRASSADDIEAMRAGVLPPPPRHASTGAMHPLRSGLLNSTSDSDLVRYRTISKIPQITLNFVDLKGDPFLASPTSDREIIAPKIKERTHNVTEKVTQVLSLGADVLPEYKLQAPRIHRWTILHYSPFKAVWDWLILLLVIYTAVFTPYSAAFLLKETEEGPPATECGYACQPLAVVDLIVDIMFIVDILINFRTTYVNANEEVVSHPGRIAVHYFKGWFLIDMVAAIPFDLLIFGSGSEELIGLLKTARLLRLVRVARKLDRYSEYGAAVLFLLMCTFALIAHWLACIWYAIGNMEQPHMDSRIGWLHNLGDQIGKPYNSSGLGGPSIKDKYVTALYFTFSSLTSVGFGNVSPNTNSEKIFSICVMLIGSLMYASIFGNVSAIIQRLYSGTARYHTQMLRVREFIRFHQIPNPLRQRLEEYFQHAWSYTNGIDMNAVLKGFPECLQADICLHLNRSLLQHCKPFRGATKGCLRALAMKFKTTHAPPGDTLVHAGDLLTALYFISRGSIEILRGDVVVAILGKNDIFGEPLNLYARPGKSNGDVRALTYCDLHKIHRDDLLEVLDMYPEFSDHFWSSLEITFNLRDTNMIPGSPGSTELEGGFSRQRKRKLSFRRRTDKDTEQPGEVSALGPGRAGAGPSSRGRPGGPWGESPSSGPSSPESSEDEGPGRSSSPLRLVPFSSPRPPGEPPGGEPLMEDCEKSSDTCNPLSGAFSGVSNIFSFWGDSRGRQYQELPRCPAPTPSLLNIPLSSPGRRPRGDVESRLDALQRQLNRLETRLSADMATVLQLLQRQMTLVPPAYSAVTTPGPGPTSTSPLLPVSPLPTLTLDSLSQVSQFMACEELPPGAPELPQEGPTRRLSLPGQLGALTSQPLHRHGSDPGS
Chain of Cytochrome P450 3A4 (Homo sapiens) (P08684 whole entry, looked up): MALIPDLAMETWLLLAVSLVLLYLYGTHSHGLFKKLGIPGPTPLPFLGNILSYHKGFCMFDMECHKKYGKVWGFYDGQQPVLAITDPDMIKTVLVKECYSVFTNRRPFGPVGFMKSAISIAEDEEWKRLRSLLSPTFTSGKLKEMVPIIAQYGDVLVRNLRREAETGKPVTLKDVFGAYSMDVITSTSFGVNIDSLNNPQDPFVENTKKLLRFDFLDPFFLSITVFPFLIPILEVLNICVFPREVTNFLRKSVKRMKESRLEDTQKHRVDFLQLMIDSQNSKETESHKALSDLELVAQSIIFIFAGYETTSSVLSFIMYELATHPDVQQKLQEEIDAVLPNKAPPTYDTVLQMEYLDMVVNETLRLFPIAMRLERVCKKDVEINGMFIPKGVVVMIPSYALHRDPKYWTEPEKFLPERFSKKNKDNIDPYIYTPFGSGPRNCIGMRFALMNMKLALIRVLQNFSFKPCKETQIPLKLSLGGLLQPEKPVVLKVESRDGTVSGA
Chain of Cytochrome P450 2C19 (Homo sapiens) (P33261 whole entry, looked up): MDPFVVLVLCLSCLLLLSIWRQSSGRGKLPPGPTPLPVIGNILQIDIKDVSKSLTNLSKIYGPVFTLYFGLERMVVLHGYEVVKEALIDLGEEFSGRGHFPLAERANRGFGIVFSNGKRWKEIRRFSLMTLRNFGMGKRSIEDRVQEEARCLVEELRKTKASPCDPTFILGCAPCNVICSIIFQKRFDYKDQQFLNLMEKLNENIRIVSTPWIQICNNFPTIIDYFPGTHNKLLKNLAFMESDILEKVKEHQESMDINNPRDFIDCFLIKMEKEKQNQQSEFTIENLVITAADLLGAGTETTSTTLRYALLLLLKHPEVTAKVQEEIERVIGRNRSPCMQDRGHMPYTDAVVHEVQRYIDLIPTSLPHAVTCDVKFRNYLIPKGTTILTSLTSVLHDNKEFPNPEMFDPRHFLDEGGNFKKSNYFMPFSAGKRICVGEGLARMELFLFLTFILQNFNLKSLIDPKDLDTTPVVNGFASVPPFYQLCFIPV
Chain of Acetylcholinesterase (Homo sapiens) (P22303 whole entry, looked up): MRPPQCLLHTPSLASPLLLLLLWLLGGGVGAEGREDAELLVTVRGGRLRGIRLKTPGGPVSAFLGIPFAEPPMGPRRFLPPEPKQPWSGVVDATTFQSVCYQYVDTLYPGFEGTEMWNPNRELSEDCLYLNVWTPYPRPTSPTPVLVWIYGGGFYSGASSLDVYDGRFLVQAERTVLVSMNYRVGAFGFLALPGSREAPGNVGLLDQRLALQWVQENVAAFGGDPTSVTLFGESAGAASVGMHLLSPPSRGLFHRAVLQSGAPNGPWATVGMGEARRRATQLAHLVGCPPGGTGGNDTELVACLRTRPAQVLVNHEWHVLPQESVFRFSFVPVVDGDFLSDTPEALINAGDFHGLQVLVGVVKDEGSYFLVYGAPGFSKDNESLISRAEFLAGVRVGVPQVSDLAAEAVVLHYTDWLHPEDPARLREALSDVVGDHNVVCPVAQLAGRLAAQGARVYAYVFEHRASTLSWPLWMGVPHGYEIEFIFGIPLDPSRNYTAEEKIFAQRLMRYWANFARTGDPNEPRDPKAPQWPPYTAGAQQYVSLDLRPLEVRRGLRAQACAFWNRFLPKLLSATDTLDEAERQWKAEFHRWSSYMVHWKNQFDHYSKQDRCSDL

For `Cc1coc2c1CCC(C)C2` (stereo not given), the Potency result in [1], in assay [2] and in [3] was “inactive” throughout. In addition, the figures for the Potency in assay [4] and in [5] were 73.4 µM (active) and 29.2 µM (active), respectively.

Regarding `BrCCCCCCBr`, the Potency entry in [1], in [3], in [6], in assay [8] and in [5] was “inactive” throughout. Moreover, the results for the Potency in assay [4] and in assay [7] were 25.2 µM (active) and 63.3 µM (active), respectively.

As to `C[C@H]1CCC[C@H](O)CCCCCc2cc(O)cc(O)c2C(=O)O1`, the Potency entry in assay [1], in [2] and in [3] was “inactive” each time. For the same compound, the Potency was 22.6 µM (active) in assay [4], 31.9 µM (active) in assay [9], 35.8 µM (active) in assay [7] and 0.715 µM (active) in [5].

For `CC(=O)Nc1cc([As](=O)(O)O)ccc1O`, the Potency result in [1], in [2], in assay [3], in [4], in assay [9] and in assay [7] was “inactive” each time. In addition, the Potency result in assay [5] was “inactive”.

`COP(=S)(OC)Oc1c(Cl)cc(C)cc1Cl`: the Potency entry in assay [2], in [3], in [6] and in assay [8] was “inactive” each time. Moreover, the Potency in [4] is 7.1 µM (active); in [9], 8.94 µM (active); in assay [7], 8.94 µM (active); in assay [5], 5.03 µM (active).

For `CCN(Cc1ccc(Cl)nc1)/C(=C/[N+](=O)[O-])NC`, the Potency result in assay [1], in assay [3], in assay [6], in [4], in assay [9] and in assay [5] was “inactive” in each case.

As to `COc1cc(OC)nc(Sc2cccc(Cl)c2C(=O)O)n1`, the Potency entry in assay [1], in [2], in assay [3], in assay [4], in assay [7] and in assay [8] was “inactive” each time. In assay [5], the Potency result was “inactive”.

As for `CCOP(=O)(OCC)OP(=O)(OCC)OCC`, the Potency result in [1], in assay [2], in assay [3], in [9], in assay [7] and in [5] was “inactive” throughout.

Consider `CNC(=O)O/N=C(\C)SC`, for which the Potency in assay [1] is 2.83 µM (active); in [2], 1.26 µM (active); in [3] it was 17.8 µM (active). Further, the Potency result in assay [9], in assay [7] and in assay [5] was “inactive” each time.

Consider `O=C(Cc1ccccc1)OCc1ccccc1`, for which the Potency result in assay [1], in assay [2], in assay [3], in [8] and in assay [5] was “inactive” throughout. Further, the figures for the Potency in assay [4] and in [7] were 10.1 µM (active) and 18 µM (active), respectively.

`ClCC(Cl)Cl`: the Potency entry in [1], in [3], in assay [4], in assay [9], in [8] and in assay [5] was “inactive” in each case.

Turning to `Cc1ccccc1CO[C@@H]1C[C@@]2(C(C)C)CC[C@]1(C)O2`, the Potency result in assay [1], in assay [2], in assay [3] and in assay [8] was “inactive” throughout. In addition, the Potency in assay [4] was 5.64 µM (active); in assay [9], 22.4 µM (active); in [7] it was 20 µM (active); in assay [5] it was 3.99 µM (active).

For the compound `CN1CCC(O)(c2ccc(F)cc2)C(C(=O)c2ccc(F)cc2)C1` (stereo not given), the Potency result in [2], in assay [3], in [4], in [9] and in assay [7] was “inactive” each time. Besides, the Potency in [6] was 17.4 µM (active).

For `CCS(=O)(=O)C(C)(C)S(=O)(=O)CC`, the Potency result in assay [1], in [2], in assay [3], in assay [4], in assay [9] and in assay [7] was “inactive” each time. For the same compound, the Potency result in assay [8] and in [5] was “inactive” each time.

Take `OCCSCSCCO`: the Potency entry in assay [2], in assay [3], in assay [6], in assay [4], in assay [9] and in assay [7] was “inactive” in each case. In addition, the Potency entry in assay [8] and in [5] was “inactive” each time.

For `O=C(N[C@H]1CN2CCC1CC2)c1cc2ccoc2cn1`, the Potency entry in assay [1], in assay [3], in assay [4], in [7], in assay [8] and in assay [5] was “inactive” throughout. For the same compound, in [6], the Potency is 28.3 µM (active).

As for `CNC(=O)Oc1ccccc1C1OCCO1`, the Potency result in [1], in assay [2], in assay [3], in [4], in assay [8] and in assay [5] was “inactive” throughout. For the same compound, the Potency in assay [7] is 25.1 µM (active).

`CC(C)CC#N`: the Potency result in assay [2], in [3], in assay [7], in [8] and in assay [5] was “inactive” throughout. Moreover, in [4], the Potency was 32.5 µM (active).

In the case of `O=C(O)c1cccc(Cl)c1`, the Potency entry in [2], in assay [3], in [6], in assay [4], in assay [8] and in assay [5] was “inactive” in each case. For the same compound, the Potency in assay [7] is 40 µM (active).

Consider `CC(C(=O)c1ccccc1)N(C)C` (stereo not given), for which the Potency entry in assay [2], in assay [3] and in assay [7] was “inactive” each time. Moreover, the Potency in assay [4] was 4.9 µM (active).

For the compound `O=NN1CCCCC1`, the Potency entry in [2], in assay [3], in [6], in [7] and in assay [8] was “inactive” each time. In assay [4], the Potency is 35.4 µM (active).

Consider `c1cc2c(c(N3CCNCC3)c1)OCCO2`, for which the Potency entry in assay [2], in assay [3], in assay [4], in assay [9], in assay [7] and in assay [8] was “inactive” each time. Further, in assay [5], the Potency entry is “inactive”.

Turning to `COc1cc(C[C@@H](C)N)c(OC)cc1C`, the Potency entry in assay [2], in assay [3], in [4], in assay [9], in assay [8] and in [5] was “inactive” throughout. Also, in assay [6], the Potency was 47.9 µM (active).

Regarding `C#C[C@]1(O)C=C[C@H]2[C@@H]3CCC4=CC(=O)CC[C@@H]4[C@H]3CC[C@@]21CC`, the Potency result in [3], in assay [7] and in assay [8] was “inactive” throughout. Also, the Potency in assay [4] is 2.75 µM (active); in [9], 4.9 µM (active).

`CC(C)COP(=O)(OCC(C)C)OCC(C)C`: the Potency result in assay [2], in assay [3], in assay [6], in [4], in [9] and in assay [8] was “inactive” each time. Moreover, in assay [5], the Potency entry was “inactive”.
